proKLK7 act: activates the human kallikrein-7 zymogen; P49862; purified proKLK7, EDANS-DABCYL substrate fluorescence; 100% is mature enzyme control, 0% vehicle; activation, % at 7 µM; 370,000 compounds, 0.9% hits;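 active = activation above the mean of all tested compounds plus 3 SD, computed per campaign excluding outliers beyond control limits, cut at about 13% in these data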
ADAM17 inh: inhibitors of human ADAM17; P78536; recombinant ADAM17, EDANS/DABCYL FRET peptide cleavage; inhibition, % at 6.95 µM; 370,000 compounds, 0.83% hits;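 active = inhibition above the mean of compounds lying between control limits plus 3 SD, set per campaign, cut at about 8.5% in these data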
Target sequence (P78536 215-824 limits assumed): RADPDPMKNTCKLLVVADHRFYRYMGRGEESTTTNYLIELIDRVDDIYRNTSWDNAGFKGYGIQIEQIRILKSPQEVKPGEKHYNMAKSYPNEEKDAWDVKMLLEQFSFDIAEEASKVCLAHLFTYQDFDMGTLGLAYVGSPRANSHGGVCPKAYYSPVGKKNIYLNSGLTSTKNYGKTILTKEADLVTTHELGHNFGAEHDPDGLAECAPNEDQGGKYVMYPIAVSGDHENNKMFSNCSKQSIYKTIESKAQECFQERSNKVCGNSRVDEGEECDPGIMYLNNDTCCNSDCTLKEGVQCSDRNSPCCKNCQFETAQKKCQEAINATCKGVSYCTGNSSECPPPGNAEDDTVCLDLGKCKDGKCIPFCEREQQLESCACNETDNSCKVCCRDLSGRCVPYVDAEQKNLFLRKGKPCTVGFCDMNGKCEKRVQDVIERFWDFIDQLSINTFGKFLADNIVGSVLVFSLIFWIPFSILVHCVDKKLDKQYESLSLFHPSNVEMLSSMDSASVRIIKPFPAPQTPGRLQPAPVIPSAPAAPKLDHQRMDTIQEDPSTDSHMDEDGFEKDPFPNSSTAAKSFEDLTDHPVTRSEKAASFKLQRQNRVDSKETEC
AHR activator: activators of human aryl hydrocarbon receptor. activation, % at 5 µM. AHR-responsive luciferase reporter cells, luminescence. P35869. AID 2796. 320,000 compounds, 2.5% hits; in the data active = activation above about 47%
ADAM10 inh: ADAM10 inhibition, QFRET primary screen | inhibition, % at 7 µM | AID 720582 | recombinant ADAM10, EDANS/DABCYL FRET peptide cleavage, 3 h | 370,000 compounds, 0.62% hits;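 active = inhibition above a per-campaign cutoff equal to the mean of compounds falling between control-based bounds plus 3 SD, cut at about 20% in these data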
rCAG RNA binder: binds r(CAG) RNA repeats | r(CAG) RNA repeat, TO-PRO-1 dye displacement fluorescence | inhibition, % at 3 µM | 370,000 compounds, 1.3% hits;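 active = inhibition above the plate cutoff, the mean of all test compounds on that plate plus 3 SD, cut at about 35% in these data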;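 note: higher means more dye released from RNA so lower well fluorescence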
NR3A LBD binder: NR3A (human) ligand-binding domain modulation | NR3A LBD differential scanning fluorimetry, Tm shift; 0% = protein alone, 100% = glycine-bound protein | Tm shift relative to glycine control, % at 25 µM | 340,000 compounds, 2.5% hits;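 active = melting temperature shift of at least 10% of the positive control shift, at one fixed dose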
rCAG binder conf: r(CAG) RNA repeat binding, confirmation; shares compounds with rCAG RNA binder; TO-PRO-1 dye displacement fluorescence; inhibition, % at 3 µM; 4,300 compounds, 70% hits; AID 652065;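 active = inhibition above a per-plate cutoff, the mean inhibition of sample wells plus 3 SD, cut at about 35% in these data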;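 note: loss of TO-PRO-1 fluorescence as compound displaces dye from 1x1 AA loop RNA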
dCAG dye counter: DNA CAG dye complex inhibition counter-screen | 4,300 compounds, 94% hits | AID 652068 | d(CAG) DNA oligo TO-PRO-1 dye displacement, fluorescence | inhibition, % at 3 µM | shares compounds with rCAG RNA binder;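 active = inhibition above its plate's cutoff, the mean test-well inhibition plus 3 SD, cut at about 4.8% in these data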;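 note: hits displace the dye from DNA and so lower well fluorescence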
A number is an active result; . = inactive; / = no result given. Hits are enriched below; roughly 7% of the tested compounds scored in any of these assays.

SMILES | proKLK7 act | ADAM17 inh | AHR activator | ADAM10 inh | rCAG RNA binder | NR3A LBD binder | rCAG binder conf | dCAG dye counter
Cc1ccc(NC(=S)NNC(=O)CSc2nc3sc4c(c3c(=O)n2-c2ccccc2)CCCC4)cc1 | . | . | / | . | 51.6 | / | 59.2 | 22.2
Cc1csc(NC(=O)CSc2sc3c(O)cc(=O)[nH]c3c2C#N)n1 | . | . | . | . | 75 | . | 37 | 14
CCOc1cc(/C=C(/NC(C)=O)C(=O)O)cc(Cl)c1OCc1cccc(Br)c1 | . | . | . | . | 44.0 | . | . | 5.5
Nn1c(SCC(=O)Nc2ccc(OCc3ccccc3)cc2)nnc1-c1cc(-c2ccc(F)cc2)n[nH]1 | . | . | / | . | . | / | / | /
COc1ccc(OC)c(S(=O)(=O)N2CCCCC2C(=O)N2CCCN(C)CC2)c1 (stereo not given) | . | . | / | . | . | / | / | /
O=C(NCCc1c[nH]c2ccccc12)OCc1cn(Cc2cccc(C(F)(F)F)c2)nn1 | . | . | / | . | . | / | / | /
CCN(CC)c1ccc2c(C)c(CN3CCOCC3)c(=O)oc2c1 | / | / | . | / | / | . | / | /
CCCOc1cccc(C2C(C(=O)c3cc4ccccc4o3)=C(O)C(=O)N2c2cc(C)on2)c1 (stereo not given) | . | . | . | . | 43.5 | . | 76.6 | 35.8
O=C(CN1CCCC1)NC1C2CC3CC(C2)CC1C3 (stereo not given) | . | . | . | . | . | . | / | /
CC(C)[C@H](Nc1nc(-c2ccccc2)nc2c1oc1ccccc12)C(=O)O | . | . | . | . | 58.0 | . | 42.2 | 10.8
CCC(C)n1c(=O)c2sccc2n2c(CCCC(=O)N3CCC(C(N)=O)CC3)nnc12 (stereo not given) | . | . | . | . | . | . | / | /
Cc1oc2c(c(C)cc3oc(=O)c(CC(=O)NCC(=O)NCC(=O)O)c(C)c32)c1C | . | . | . | . | . | / | / | /
COC(=O)c1ccc(Cn2cc(C(F)(F)F)ccc2=O)cc1 | . | . | . | . | . | . | / | /
Cc1ccc(Cl)cc1N1CCN(C(=O)Cn2ncn3cccc3c2=O)CC1 | . | . | . | . | . | . | / | /
O=C1C=CC2=C3c4cc(O)c(O)cc4CC3(O)COC2=C1O (stereo not given) | . | . | / | . | 43 | . | 63 | 34
CC(=O)c1ccc(OCc2c(-c3ccccc3)nnn2CC(=O)NS(=O)(=O)c2ccc(C)cc2)cc1 | . | . | / | . | 48 | / | 60 | 15
CCC(Sc1ncccc1C(=O)O)C(=O)N1CCCC1 (stereo not given) | . | . | . | . | 43 | . | . | .
CCOC(=O)CC(=O)CSc1nc2c(sc(=S)n2-c2ccccc2)c(=O)[nH]1 | . | . | . | . | 41 | . | . | 5.8
C=CCn1c(SCc2c(C)noc2C)nc2sc3c(c2c1=O)CCCCC3 | . | . | . | . | 40 | . | . | 4.7
Brc1cc2c(cc1/C=N/Nc1nc3ccccc3s1)OCO2 | . | . | . | . | . | . | / | /
O=C(N/N=C/c1ccc(N2CCOCC2)cc1)c1ccccc1NS(=O)(=O)c1cccs1 | . | . | . | . | 66 | . | 50 | 17
O=C(CCN1C(=O)/C(=C\C=C\c2ccccc2)SC1=S)Nc1cccc(C(=O)O)c1 | . | . | . | . | 86 | . | 84 | 54
O=C(O)c1cccc(-n2cccc2/C=C2/NC(=O)N(c3ccc(Cl)cc3)C2=O)c1 | . | . | / | . | 72 | . | 69 | 30
O=S(=O)(Nc1nc2ccccc2nc1Cl)c1ccccc1 | . | . | . | . | . | . | / | /
COC(=O)c1ccccc1NCc1cc(=O)oc2cc(O)c(O)cc12 | . | . | . | . | 36.3 | . | 52.1 | 22.8
SMILES | proKLK7 act | ADAM17 inh | AHR activator | ADAM10 inh | rCAG RNA binder | NR3A LBD binder | rCAG binder conf | dCAG dye counter
COc1cc(NS(=O)(=O)c2ccc(N/C=C(\C#N)c3nc4ccccc4o3)cc2)nc(OC)n1 | . | . | . | . | 68 | . | 67 | 31
Cc1cc(-c2ccc(Br)cc2)n2nc(C)cc2n1 | . | . | / | . | . | / | / | /
Cc1csc(NC(=O)Nc2cccc(Cl)c2)n1 | . | . | . | . | 46 | 28 | . | 16
O=C(CSc1ccc(-c2ccco2)nn1)c1cccc([N+](=O)[O-])c1 | . | . | . | . | 35.5 | . | . | 11.3
CCCOc1ccc(C2C3=C(Nc4nc(N)[nH]c(=O)c42)c2ccccc2C3=O)cc1 (stereo not given) | . | . | . | . | 71 | . | 57 | 37
COc1cccc(/C=C2/C(=O)NN(c3ccc(C)c(C)c3)C2=O)c1 | . | . | . | . | 72 | . | . | 9.5
O=C(CN1C(=O)/C(=C2/SC(=S)N(CCS(=O)(=O)O)C2=O)c2ccccc21)Nc1cccc(Br)c1 | . | . | . | . | 73 | . | 80 | 49
C[C@H](O)[C@@H]1CN2CCc3ccc(N4CCOCC4)cc3[C@@H]2C[C@@H]1N(C)CC1CCCCC1 | . | . | / | . | . | / | / | /
COc1cc(NS(=O)(=O)c2ccc(NC(=S)Nc3ccccc3)cc2)nc(OC)n1 | . | . | . | . | . | . | / | /
COc1cccc(NC(=O)Nc2nc(SC)ns2)c1 | . | . | . | . | 43.7 | 11.9 | . | 9.4
O=S1(=O)N[C@@H](Cc2ccccc2)COc2cccc(N3CCCC3)c21 | . | . | / | . | . | / | / | /
COC(=O)[C@]12C[C@H](CC(=O)N3CCCC3)C(=O)N(Cc3ccc(Cl)cc3Cl)C1=C[C@H](COCc1ccccc1)O[C@@H]2C | . | . | / | . | . | / | / | /
O=C(CN1C(=O)C2CCCCN2C(=O)c2ccccc21)N1CCCC1 (stereo not given) | . | . | / | . | . | / | / | /
COc1ccc(-c2nc(/C=C3\C(C)=Nc4ccccc43)c(O)o2)cc1 | . | . | . | . | 51.5 | . | 34.8 | 20.1
O=C(Nc1c(C(=O)O)[nH]c2ccccc12)c1cccc(C(F)(F)F)c1 | . | . | . | . | 38.8 | . | . | .
COc1cc(NS(=O)(=O)c2ccc(N/C=C(\C=O)c3nc4ccccc4o3)cc2)nc(OC)n1 | . | . | . | . | 35 | . | 39 | 11
Cc1ccc(C(=O)Oc2ccc(/C=C3\C(=N)N4N=C(N5CCOCC5)SC4=NC3=O)cc2)cc1 | . | . | . | . | . | . | / | /
Cc1cc(N/N=C/c2ccccc2)nc(NCc2ccccc2)n1 | . | . | . | . | . | . | / | /
NS(=O)(=O)c1ccc(N/N=C/c2ccncc2)cc1 | . | . | . | . | . | . | / | /
C[C@H](O)[C@@H]1CN2CCc3ccc(-c4ccc5c(c4)OCO5)cc3[C@@H]2C[C@@H]1N(C)C(=O)c1cccc(Cl)c1 | . | . | / | . | . | / | / | /
CCOc1cc([N+](=O)[O-])cc(/C=C2/NC(=O)N(Cc3ccccc3F)C2=O)c1O | . | . | . | . | 46 | . | 47 | 14

Assay outcomes as filed in PubChem BioAssay.
